Measurements reported in PubChem BioAssay (Tox21).
Records with an inconclusive call do not appear. Calls of active or inactive are those of the source. Unless noted, calls follow the shape of the dose curve; as a rule, active = well fitted curve in the direction sought with a large enough effect in the repeat runs; inconclusive = weak or mixed curves; inactive = no such curve, though single readings can be large; an effect the other way counts as inactive or inconclusive.

What was measured:
[1] = qHTS assay to identify aromatase inhibitors - cell viability counter screen (AID 743084);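 also: cells stimulated with testosterone during compound exposure; nearly all actives have a fitted effect of over 55% in size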
[2] = biological target: Aryl hydrocarbon receptor (Homo sapiens) (UniProt P35869); test: qHTS assay to identify small molecule that activate the aryl hydrocarbon receptor (AhR) signaling pathway (AID 743085);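 also: HG2L7.5c1 human HepG2 liver cells with stably integrated DRE-driven firefly reporter; series mostly up to about 70 µM; nearly all actives have a fitted effect of over 15% in size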
In short: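 24 h compound exposure, 37C, HepG2-derived HG2L7.5c1 cells with DRE-responsive luciferase. Readouts: fluorescence viability, then luminescence at room temperature after 30 min.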

[3] = qHTS assay to identify small molecule that activate the aryl hydrocarbon receptor (AhR) signaling pathway - cell viability counter screen (AID 743086);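 also: HepG2 liver cells carrying the AhR DRE luciferase reporter; series mostly up to about 70 µM; nearly all actives have a fitted effect of over 45% in size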
In short: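 HepG2-AhR-luc (HG2L7.5c1) cells, 4000/well, treated 24 h at 37 C with compound; viability measured as CellTiter-Fluor fluorescence after 30 min in the same wells as the luciferase read.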

[4] = biological target: Peroxisome proliferator-activated receptor gamma (Homo sapiens) (UniProt P37231); test: qHTS assay to identify small molecule agonists of the peroxisome proliferator-activated receptor gamma (PPARg) signaling pathway (AID 743094; active = well fitted activation curve with a large enough effect in the signal ratio in the repeat runs, not every such curve was filed as active; the % refers to the signal ratio)
In short: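 Compounds dissolved in DMSO were added to PPARg UAS-bla HEK293H cells for 17 h at 37C, and reporter expression was quantified by fluorescence intensity after 1 h with LiveBLAzer B/G FRET substrate.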

[5] = qHTS assay to identify small molecule antagonists of the peroxisome proliferator-activated receptor gamma (PPARg) signaling pathway - cell viability counter screen (AID 743194); also: nearly all actives have a fitted effect of over 55% in size
In short: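 Cytotoxicity counter screen in PPARg-bla HEK293H cells, same wells as reporter assay. Compounds plus 50 nM rosiglitazone (final) for 17 h at 37 C, then viability read by CellTiter-Glo luminescence.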

[6] = qHTS assay for small molecule agonists of the antioxidant response element (ARE) signaling pathway (AID 743202; active = well fitted activation curve with a large enough effect in the signal ratio in the repeat runs, not every such curve was filed as active; the % refers to the signal ratio)
In short: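 Agonist mode reporter screen: HepG2 cells with ARE-controlled beta-lactamase are incubated with test compounds for 16 h at 37 C, and beta-lactamase activity is measured as fluorescence of cleaved B/G FRET substrate.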

[7] = qHTS assay for small molecule agonists of the antioxidant response element (ARE) signaling pathway - cell viability counter screen (AID 743203; calls by dose curve; also: nearly all actives have a fitted effect of over 55% in size)
In short: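 Following 16 hrs of compound treatment at 37C, HepG2 cells with an ARE-controlled beta-lactamase gene were lysed with CellTiter-Glo. Luminescence was read after 30 min at room temperature.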

[8] = qHTS assay for small molecule activators of the heat shock response signaling pathway - cell viability counter screen (AID 743209); also: nearly all actives have a fitted effect of over 50% in size
In short: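 Readout: CellTiter-Glo luminescence, 30 min at room temperature. System: HSE-bla HeLa cells, 1500/well, plated overnight. Treatment: compounds in DMSO, 5 h at 37 C.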

[9] = qHTS assay for small molecule activators of the heat shock response signaling pathway (AID 743210; active = well fitted activation curve with a large enough effect in the signal ratio in the repeat runs, with a control signal flat, not every such curve was filed as active; the % refers to the signal ratio;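 also: HeLa cells with beta-lactamase reporter driven by heat shock elements; series mostly up to about 63 µM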)
In short: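 Quantitative high-throughput format using an engineered HeLa line in which heat shock response elements drive beta-lactamase; after 5 h with compound, cells received a B/G FRET substrate and fluorescence was read.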

[10] = biological target: Peroxisome proliferator-activated receptor delta (Homo sapiens) (UniProt Q03181); test: qHTS assay to identify small molecule agonists of the peroxisome proliferator-activated receptor delta (PPARd) signaling pathway (AID 743212; calls by dose curve)
In short: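 Quantitative high-throughput agonist screen in a HEK293H beta-lactamase reporter line under UAS control. Compounds in DMSO, at 37 C. Fluorescence read after 2 h with FRET substrate at room temperature.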

[11] = biological target: Peroxisome proliferator-activated receptor delta (Homo sapiens) (UniProt Q03181); test: qHTS assay to identify small molecule antagonists of the peroxisome proliferator-activated receptor delta (PPARd) signaling pathway (AID 743215; active = well fitted inhibition curve with a large enough effect in the signal ratio in the repeat runs, not every such curve was filed as active; the % refers to the signal ratio;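 also: cells stimulated with agonist L165041 at 300 nM final during compound exposure; series mostly up to about 62 µM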)
In short: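 HEK293H UAS-bla, PPARd; agonist L165041 300 nM final with cpd in DMSO; 37 C 17 h; FRET substrate, RT 2 h; fluorescence intensity.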

[12] = qHTS assay to identify small molecule agonists of the farnesoid-X-receptor (FXR) signaling pathway - cell viability counter screen (AID 743218); also: nearly all actives have a fitted effect of over 45% in size
In short: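 Parallel cytotoxicity test: compound-treated (16 h, 37 C) HEK 293T FXR-bla reporter cells were lysed with CellTiter-Glo and luminescence recorded.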

[13] = qHTS assay to identify small molecule antagonists of the farnesoid-X-receptor (FXR) signaling pathway - cell viability counter screen (AID 743221; active = well fitted cell-killing curve with a large enough effect in the repeat runs, not every such curve was filed as active; also: nearly all actives have a fitted effect of over 50% in size)
In short: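 In GeneBLAzer FXR-UAS-bla HEK 293T cells stimulated with 50 uM chenodeoxycholic acid (final), compounds acted for 16 h at 37 C. Viability was assessed afterwards by CellTiter-Glo luminescence.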

[14] = biological target: Vitamin D3 receptor (Homo sapiens) (UniProt P11473); test: qHTS assay to identify small molecule agonists of the vitamin D receptor (VDR) signaling pathway (AID 743222; calls by dose curve)
In short: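 In VDR-bla cells, compound-induced beta-lactamase expression is quantified by FRET substrate fluorescence. Treatment lasts 16 h at 37C; substrate develops 2 h at room temperature.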

[15] = biological target: Vitamin D3 receptor (Homo sapiens) (UniProt P11473); test: qHTS assay to identify small molecule antagonists of the vitamin D receptor (VDR) signaling pathway (AID 743223; active = well fitted inhibition curve with a large enough effect in the signal ratio in the repeat runs, not every such curve was filed as active; the % refers to the signal ratio)
In short: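 Agonist 1alpha,25-dihydroxyvitamin D3 (3 nM in well) was added with each compound to VDR-bla cells preincubated 4 h. Cells stood 16 h at 37C, then FRET substrate 2 h at room temperature; fluorescence intensity recorded.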

[16] = biological target: Peroxisome proliferator-activated receptor gamma (Homo sapiens) (UniProt P37231); test: qHTS assay to identify small molecule antagonists of the peroxisome proliferator-activated receptor gamma (PPARg) signaling pathway (AID 743191; calls by dose curve; also: series mostly up to about 63 µM; nearly all actives have a fitted effect of over 30% in size)
In short: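 GeneBLAzer PPARg UAS-bla HEK293H cells, 5 h post-plating, exposed to compounds 17 h at 37C. LiveBLAzer B/G FRET substrate added for 1 h at room temperature; beta-lactamase reporter read by fluorescence intensity.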

[17] = qHTS assay to identify small molecule agonists of the peroxisome proliferator-activated receptor delta (PPARd) signaling pathway - cell viability counter screen (AID 743211); also: nearly all actives have a fitted effect of over 55% in size
In short: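 Luminescent ATP viability assay (CellTiter-Glo, 30 min RT) in UAS-bla HEK293H cells carrying the PPAR delta reporter construct, 3000 cells/well, after a 17 h compound treatment at 37 C.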

[18] = qHTS assay to identify small molecule antagonists of the peroxisome proliferator-activated receptor delta (PPARd) signaling pathway - cell viability counter screen (AID 743213); also: nearly all actives have a fitted effect of over 50% in size
In short: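 Cytotoxicity counter screen: CellTiter-Glo luminescence read 30 min after addition, in the same wells as the reporter assay. There, PPARd UAS-bla HEK293H cells (3000/well) were treated 17 h at 37 C with compound and 300 nM L165041.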

[19] = biological target: Bile acid receptor (Homo sapiens) (UniProt Q96RI1); test: qHTS assay to identify small molecule antagonists of the farnesoid-X-receptor (FXR) signaling pathway (AID 743217; active = well fitted inhibition curve with a large enough effect in the signal ratio in the repeat runs, not every such curve was filed as active; the % refers to the signal ratio)
In short: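 GeneBLAzer FXR-UAS-bla HEK 293T, CDCA-stimulated (50 uM final). Compound treatment 16 h, 37 °C. Detection: beta-lactamase cleavage of B/G FRET substrate, fluorescence.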

[20] = biological target: Bile acid receptor (Homo sapiens) (UniProt Q96RI1); test: qHTS assay to identify small molecule agonists of the farnesoid-X-receptor (FXR) signaling pathway (AID 743220; active = well fitted activation curve with a large enough effect in the signal ratio in the repeat runs, not every such curve was filed as active; the % refers to the signal ratio)
In short: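 Beta-lactamase reporter under UAS control in GeneBLAzer FXR HEK 293T cells (5000/well) measured with LiveBLAzer FRET substrate after 2 h at room temperature. Compound exposure lasted 16 h at 37C.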

Measured: Potency

Sequence of Bile acid receptor (Homo sapiens) (Q96RI1 whole entry, looked up): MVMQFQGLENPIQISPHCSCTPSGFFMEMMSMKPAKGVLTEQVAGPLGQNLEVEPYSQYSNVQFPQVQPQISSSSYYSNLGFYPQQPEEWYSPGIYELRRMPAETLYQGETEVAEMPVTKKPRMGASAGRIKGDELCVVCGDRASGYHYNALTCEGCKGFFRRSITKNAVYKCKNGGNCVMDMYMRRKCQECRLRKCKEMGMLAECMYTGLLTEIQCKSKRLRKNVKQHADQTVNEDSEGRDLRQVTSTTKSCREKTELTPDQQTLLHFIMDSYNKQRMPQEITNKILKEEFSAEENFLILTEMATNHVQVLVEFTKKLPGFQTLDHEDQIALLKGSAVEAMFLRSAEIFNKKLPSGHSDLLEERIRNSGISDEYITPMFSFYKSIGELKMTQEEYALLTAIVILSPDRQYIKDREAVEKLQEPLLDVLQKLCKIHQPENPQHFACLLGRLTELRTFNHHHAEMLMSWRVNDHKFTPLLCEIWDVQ
Sequence of Peroxisome proliferator-activated receptor delta (Homo sapiens) (Q03181 whole entry, looked up): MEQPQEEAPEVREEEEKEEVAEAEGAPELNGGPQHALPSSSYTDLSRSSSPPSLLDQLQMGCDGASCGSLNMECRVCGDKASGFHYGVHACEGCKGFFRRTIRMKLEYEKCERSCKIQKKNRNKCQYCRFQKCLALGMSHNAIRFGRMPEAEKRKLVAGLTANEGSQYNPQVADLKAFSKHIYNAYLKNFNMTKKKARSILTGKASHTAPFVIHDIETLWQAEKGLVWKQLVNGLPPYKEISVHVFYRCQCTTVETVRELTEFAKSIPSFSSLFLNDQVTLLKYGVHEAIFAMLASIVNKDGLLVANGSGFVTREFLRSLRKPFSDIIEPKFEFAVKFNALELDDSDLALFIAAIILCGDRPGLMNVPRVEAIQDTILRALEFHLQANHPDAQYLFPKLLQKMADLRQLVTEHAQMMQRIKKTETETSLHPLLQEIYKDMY
Sequence of Vitamin D3 receptor (Homo sapiens) (P11473 whole entry, looked up): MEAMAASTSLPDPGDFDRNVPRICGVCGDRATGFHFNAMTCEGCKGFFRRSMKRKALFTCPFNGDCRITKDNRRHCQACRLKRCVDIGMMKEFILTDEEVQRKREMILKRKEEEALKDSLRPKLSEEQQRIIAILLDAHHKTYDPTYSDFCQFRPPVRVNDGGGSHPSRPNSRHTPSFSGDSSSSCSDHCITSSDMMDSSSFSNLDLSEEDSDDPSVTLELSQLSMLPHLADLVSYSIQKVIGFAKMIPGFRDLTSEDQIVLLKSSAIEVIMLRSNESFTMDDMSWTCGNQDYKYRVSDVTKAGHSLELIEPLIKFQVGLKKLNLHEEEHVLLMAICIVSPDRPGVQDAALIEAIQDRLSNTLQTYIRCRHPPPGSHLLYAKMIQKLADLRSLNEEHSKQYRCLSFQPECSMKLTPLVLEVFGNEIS
Sequence of Peroxisome proliferator-activated receptor gamma (Homo sapiens) (P37231 whole entry, looked up): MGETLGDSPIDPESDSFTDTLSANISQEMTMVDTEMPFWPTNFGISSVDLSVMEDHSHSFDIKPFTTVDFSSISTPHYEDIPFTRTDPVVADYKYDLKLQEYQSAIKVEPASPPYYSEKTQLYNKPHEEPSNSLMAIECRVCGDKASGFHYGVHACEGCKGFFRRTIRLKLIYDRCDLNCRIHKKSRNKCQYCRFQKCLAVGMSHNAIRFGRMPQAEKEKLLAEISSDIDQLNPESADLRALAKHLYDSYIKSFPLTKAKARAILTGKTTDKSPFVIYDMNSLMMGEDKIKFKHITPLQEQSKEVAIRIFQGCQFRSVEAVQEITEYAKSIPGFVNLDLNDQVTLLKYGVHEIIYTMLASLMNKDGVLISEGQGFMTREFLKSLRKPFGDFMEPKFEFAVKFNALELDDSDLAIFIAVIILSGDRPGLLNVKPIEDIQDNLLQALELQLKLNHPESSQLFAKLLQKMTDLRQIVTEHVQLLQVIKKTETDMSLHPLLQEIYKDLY
Sequence of Aryl hydrocarbon receptor (Homo sapiens) (P35869 whole entry, looked up): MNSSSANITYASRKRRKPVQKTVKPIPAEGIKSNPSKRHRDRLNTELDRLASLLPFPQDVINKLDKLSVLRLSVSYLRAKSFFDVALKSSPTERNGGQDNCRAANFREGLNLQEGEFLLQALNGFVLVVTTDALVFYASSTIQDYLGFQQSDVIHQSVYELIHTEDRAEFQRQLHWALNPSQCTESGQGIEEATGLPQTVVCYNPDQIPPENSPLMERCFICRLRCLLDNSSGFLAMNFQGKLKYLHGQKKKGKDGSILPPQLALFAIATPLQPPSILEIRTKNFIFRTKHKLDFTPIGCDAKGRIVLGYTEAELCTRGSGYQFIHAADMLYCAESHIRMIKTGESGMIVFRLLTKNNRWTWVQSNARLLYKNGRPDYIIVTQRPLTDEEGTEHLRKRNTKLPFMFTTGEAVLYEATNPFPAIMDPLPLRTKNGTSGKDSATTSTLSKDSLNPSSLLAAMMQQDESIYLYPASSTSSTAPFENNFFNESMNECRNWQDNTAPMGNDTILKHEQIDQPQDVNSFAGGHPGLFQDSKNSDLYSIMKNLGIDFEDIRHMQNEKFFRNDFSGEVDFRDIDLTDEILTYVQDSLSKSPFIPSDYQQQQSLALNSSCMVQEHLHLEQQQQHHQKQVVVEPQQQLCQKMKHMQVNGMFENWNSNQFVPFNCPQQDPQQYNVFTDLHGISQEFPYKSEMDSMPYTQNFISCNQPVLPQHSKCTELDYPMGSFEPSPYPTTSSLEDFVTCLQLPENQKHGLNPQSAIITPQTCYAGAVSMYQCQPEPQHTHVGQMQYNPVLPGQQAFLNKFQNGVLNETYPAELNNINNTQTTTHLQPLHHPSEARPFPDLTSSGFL

CCCCCCCCCCC=O
inactive: [1] | [2] | [3] | [4] | [5] | [6] | [7] | [8] | [9] | [10] | [11] | [12] | [13] | [14] | [15]

O=C(NO)C1(NS(=O)(=O)c2ccc(Oc3ccc(F)cc3)cc2)CCOCC1
inactive: [1] | [2] | [3] | [4] | [16] | [5] | [7] | [8] | [9] | [17] | [10] | [18] | [11] | [12] | [13]

CCCC(C)c1ccccc1O (stereo not drawn)
inactive: [1] | [2] | [3] | [4] | [16] | [5] | [6] | [7] | [8] | [9] | [10] | [11] | [19] | [12] | [20] | [13] | [14] | [15]

Clc1ccc2nsnc2c1NC1=NCCN1
inactive: [1] | [2] | [3] | [4] | [16] | [5] | [7] | [8] | [9] | [17] | [10] | [18] | [11] | [19] | [12] | [13] | [14] | [15]

CCC(Cl)C(Cl)C(Cl)CC(Cl)C(Cl)C(C)Cl (stereo not drawn)
inactive: [1] | [2] | [3] | [4] | [16] | [7] | [8] | [14]

CN(C/C=C/C#CC(C)(C)C)Cc1cccc2ccccc12
inactive: [1] | [2] | [3] | [4] | [16] | [5] | [7] | [8] | [9] | [18] | [20] | [14] | [15]

Cn1cc(C(=O)[C@@H]2CCc3nc[nH]c3C2)c2ccccc21
inactive: [1] | [2] | [3] | [4] | [5] | [6] | [7] | [8] | [17] | [10] | [19] | [12] | [20] | [13] | [14] | [15]
